What all share (assay): NCI-60 one-dose screen, 48 h (100 = growth as untreated, 0 = no growth, -100 = all killed)
Common to all, as to settings: 10 µM unless noted

The test system of test [1] is DU-145 prostate.
Test [2] deals with K-562 leukemia.
The test system of test [3] is MALME-3M melanoma.
Test [4] relates to MDA-MB-231 breast.
Test [5] relates to RXF 393 renal.
Test [6] relates to SF-268 CNS.
The subject of test [7] is SF-295 CNS.
For test [8], the system named is SF-539 CNS.
Test [9] deals with UACC-257 melanoma.
For test [10], the system named is M14 melanoma.
Test [11] concerns HCT-15 colon.
Test [12] has as its system HT29 colon.
Test [13] relates to SNB-75 CNS.
Test [14] relates to SNB-19 CNS.
The subject of test [15] is U251 CNS.
The subject of test [16] is PC-3 prostate.
The test system of test [17] is SK-MEL-5 melanoma.
In test [18] the test system is UACC-62 melanoma.
For test [19], the system named is LOX IMVI melanoma.
In test [20] the test system is SK-MEL-28 melanoma.

The structures appear in SMILES notation. About 83,000 compounds went through this panel and 20% of them were active in at least one assay; those are over-represented in the sample as a whole.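 A percent growth of 40 corresponds to 60% growth inhibition; 0 means no net growth; -100 means all cells died. Active threshold: below 10.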 Unmarked numbers belong to inactive results. Activity calls are given as the source filed them.

In the case of `CC(C)NC[C@@H](C(=O)N1CCN(c2ncnc3c2[C@H](C)C[C@H]3O)CC1)c1ccc(Cl)cc1`, the growth in test [1] is 67.8%; in test [2] it was 64.7%; in test [3], 60.1%; in test [4], 87.6%; in test [5], -24.8% (active); in [6] it was 57.7%. The growth was 19.9% in test [7]; 2.83% (active) in [8]; 42.8% in [9]; 69.9% in [10]; 71.2% in test [11]; 27.4% in test [12]. Also, the growth in test [13] was 8.53% (active); in [14] it was 26.7%; in test [15] it was 28.4%; in test [16], 33%; in test [17], 72.4%; in [18], 44.6%. Besides, the growth in [19] was 66.8%; in test [20], 55.6%.

`CNC(=O)c1cccc2cc(Oc3ccnc4cc(OCC5(N)CC5)c(OC)cc34)ccc12`: the growth in [1] is 77.7%; in test [2], 19.5%; in [3], 74.3%; in test [4] it was 60.8%; in test [5] it was 39.8%; in test [6], 52.4%. Moreover, the growth in test [7] was 58.4%; in [8], 12.6%; in test [9], 90.2%; in test [10], 56.1%; in test [11], 57.8%; in [12], 34.6%. The growth in [13] is 26.7%; in test [14], 67.6%; in [15] it was 66.4%; in test [16], 66.9%; in test [17] it was 76.5%; in test [18], 82.2%. Also, the growth was 46.3% in test [19] and 87% in test [20].

Turning to `O=c1sn(-c2cccc3ccccc23)c(=O)n1Cc1ccccc1`, the growth in test [1] is 108%; in test [2], 9.59% (active); in [3], 96.5%; in [4], 101%; in test [5], 99.3%; in [6] it was 105%. Besides, the growth in [7] was 105%; in test [8], 114%; in test [9] it was 89.2%; in test [10], 89.8%; in test [11] it was 104%; in test [12], 100%. Also, the growth in test [13] was 105%; in [14], 101%; in [15], 97.1%; in test [16], 89.9%; in test [17], 104%; in test [18], 92.6%. In addition, the growth in test [19] is 99.9%; in test [20], 114%.

Consider `CC[C@@H]1C(=O)N(C)c2cnc(Nc3ccc(C(=O)NC4CCC(N5CCN(CC6CC6)CC5)CC4)cc3OC)nc2N1C(C)C` (stereo not given in full), for which the growth is 14.6% in test [1]; -6.16% (active) in test [2]; -80.6% (active) in test [3]; 5.19% (active) in test [4]; -30.4% (active) in test [5]; 11.2% in test [6]. Besides, the growth in test [7] is -36.2% (active); in test [8], -85.7% (active); in [9], -67.3% (active); in test [10], -57.7% (active); in [11], 2.76% (active); in test [12], -25.9% (active). The growth in [13] is -8.67% (active); in test [14], 25.9%; in test [15], -16.3% (active); in test [16], 9.7% (active); in test [17], -96.5% (active); in test [18], -47.3% (active). Also, the growth in test [19] is -72.1% (active); in test [20] it was -72.3% (active).

For `Cc1cc2c(F)c(Oc3ncnn4cc(OC[C@@H](C)OC(=O)[C@H](C)N)c(C)c34)ccc2[nH]1`, the growth was 66.5% in test [1]; 41.5% in test [2]; 11.4% in test [3]; 39.8% in test [4]; 43.8% in [5]; 74.7% in [6]. Further, the growth in test [7] is 77.6%; in test [8], 73.5%; in test [9], -15.9% (active); in [10], 16.3%; in test [11], 38.6%; in test [12], 6.32% (active). In addition, the growth in test [13] was 55.6%; in test [14], 51.8%; in test [15], 44.8%; in [16], 54.5%; in test [17], 42.6%; in test [18], 2.73% (active). Besides, the growth in test [19] was 26.5%; in test [20] it was 10.5%.

On to `CCOc1cccc(/C=N/NC(=O)c2ccccc2Nc2ccnc(C(F)(F)F)c2)c1O`, for which the growth in [1] is 26.2%; in test [2], 15.5%; in test [3], 18.1%; in test [4], 47%; in test [5] it was 23.9%; in test [6] it was 13%. For the same compound, the growth in [7] is 17.7%; in test [8], 0.222% (active); in test [9], 10.2%; in [10] it was -29.2% (active); in test [11] it was 34.2%; in test [12], 47.9%. The growth was 14.1% in test [13]; 21.1% in test [14]; 15.2% in test [15]; 54.2% in test [16]; -67% (active) in test [17]; 3.69% (active) in test [18]. For the same compound, the growth in [19] is 7.4% (active); in test [20] it was 21.1%.

With `O=C1CCC(=O)CC1`, the growth is 110% in test [1]; 96.7% in test [2]; 110% in test [3]; 105% in test [4]; 113% in test [5]; 98.8% in test [6]. Also, the growth in test [7] is 101%; in test [8] it was 95.3%; in test [9] it was 89.4%; in test [10], 98.1%; in test [11], 102%; in test [12] it was 102%. Moreover, the growth in test [13] is 88.8%; in [14] it was 93.9%; in test [15], 99.4%; in [16] it was 92.7%; in test [17] it was 109%; in test [18] it was 99%. The growth was 101% in test [19] and 112% in test [20].
